Key:
Experiment in all cases: log2 ratio of Biotin-Ahx-Ub-VS probe labelling (fragment/DMSO); higher = less target engagement (more negative = stronger competition), active = hit call of the paper (q ≤ 0.05, log2 ratio ≤ -1)
Settings in all cases: compound concentration: 200 uM; treatment time: 3 h
ALG13 = target: T1, ALG13 (UniProt Q9NP73)
T1 sequence (whole entry): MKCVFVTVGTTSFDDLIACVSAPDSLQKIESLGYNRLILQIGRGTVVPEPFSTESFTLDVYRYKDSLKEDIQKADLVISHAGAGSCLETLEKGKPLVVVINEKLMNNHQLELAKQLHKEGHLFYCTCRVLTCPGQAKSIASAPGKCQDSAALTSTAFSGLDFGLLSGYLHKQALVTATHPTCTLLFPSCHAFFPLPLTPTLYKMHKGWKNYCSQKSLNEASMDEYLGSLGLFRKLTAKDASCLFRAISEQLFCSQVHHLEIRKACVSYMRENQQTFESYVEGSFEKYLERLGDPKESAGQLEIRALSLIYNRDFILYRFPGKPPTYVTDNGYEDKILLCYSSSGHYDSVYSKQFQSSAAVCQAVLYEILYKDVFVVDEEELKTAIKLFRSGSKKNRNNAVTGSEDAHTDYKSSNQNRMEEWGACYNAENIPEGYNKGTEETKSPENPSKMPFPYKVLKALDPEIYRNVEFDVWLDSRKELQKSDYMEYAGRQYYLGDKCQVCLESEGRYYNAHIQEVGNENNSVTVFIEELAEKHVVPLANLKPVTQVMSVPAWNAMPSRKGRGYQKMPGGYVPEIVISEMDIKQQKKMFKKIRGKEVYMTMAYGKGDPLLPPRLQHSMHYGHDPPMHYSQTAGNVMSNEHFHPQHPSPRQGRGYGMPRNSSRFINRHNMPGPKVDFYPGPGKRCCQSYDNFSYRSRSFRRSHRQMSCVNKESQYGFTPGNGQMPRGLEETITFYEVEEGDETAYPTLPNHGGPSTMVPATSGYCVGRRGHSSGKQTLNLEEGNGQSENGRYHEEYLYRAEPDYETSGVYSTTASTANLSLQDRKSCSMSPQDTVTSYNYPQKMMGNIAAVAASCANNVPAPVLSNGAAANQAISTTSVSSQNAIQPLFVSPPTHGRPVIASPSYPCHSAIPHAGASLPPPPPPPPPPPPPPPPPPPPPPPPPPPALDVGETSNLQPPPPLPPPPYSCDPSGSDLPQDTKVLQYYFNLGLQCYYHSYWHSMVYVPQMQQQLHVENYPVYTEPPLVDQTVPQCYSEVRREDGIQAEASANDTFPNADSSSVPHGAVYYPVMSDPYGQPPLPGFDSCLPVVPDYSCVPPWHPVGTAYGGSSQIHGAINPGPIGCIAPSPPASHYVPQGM
Procedure, shortened: (§1)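 Labelling with Biotin-Ahx-Ub-VS (0.5 µM final, 1 h) followed a 3 h triplicate treatment of HEK293T lysate (495 µg per sample, Tris/CHAPS/IGEPAL buffer with protease inhibitors) with fragment at 200 µM or vehicle. Labelled DUBs were NeutrAvidin-enriched, digested with LysC and trypsin, and run by diaPASEF LC-MS/MS. The values, average log2 fragment/vehicle ratios by unpaired t-test, come from global-median-normalised Spectronaut label-free quantities. Proteins with ≥2 unique peptides were used.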

ATXN3 = ATXN3 (UniProt P54252)
Chain of ATXN3 (P54252 whole entry): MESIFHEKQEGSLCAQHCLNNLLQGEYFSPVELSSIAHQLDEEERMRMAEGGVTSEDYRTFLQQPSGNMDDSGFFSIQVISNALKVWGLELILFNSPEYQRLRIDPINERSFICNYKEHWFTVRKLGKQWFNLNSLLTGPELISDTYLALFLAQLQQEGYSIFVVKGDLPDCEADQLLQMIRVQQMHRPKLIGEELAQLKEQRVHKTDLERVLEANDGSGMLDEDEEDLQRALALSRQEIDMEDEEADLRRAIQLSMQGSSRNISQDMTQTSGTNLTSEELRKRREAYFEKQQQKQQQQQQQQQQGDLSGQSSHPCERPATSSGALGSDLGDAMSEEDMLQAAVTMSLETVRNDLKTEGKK
Procedure, shortened: as §1

BAP1 = target: T2, BAP1 (UniProt Q92560)
T2 sequence (whole entry): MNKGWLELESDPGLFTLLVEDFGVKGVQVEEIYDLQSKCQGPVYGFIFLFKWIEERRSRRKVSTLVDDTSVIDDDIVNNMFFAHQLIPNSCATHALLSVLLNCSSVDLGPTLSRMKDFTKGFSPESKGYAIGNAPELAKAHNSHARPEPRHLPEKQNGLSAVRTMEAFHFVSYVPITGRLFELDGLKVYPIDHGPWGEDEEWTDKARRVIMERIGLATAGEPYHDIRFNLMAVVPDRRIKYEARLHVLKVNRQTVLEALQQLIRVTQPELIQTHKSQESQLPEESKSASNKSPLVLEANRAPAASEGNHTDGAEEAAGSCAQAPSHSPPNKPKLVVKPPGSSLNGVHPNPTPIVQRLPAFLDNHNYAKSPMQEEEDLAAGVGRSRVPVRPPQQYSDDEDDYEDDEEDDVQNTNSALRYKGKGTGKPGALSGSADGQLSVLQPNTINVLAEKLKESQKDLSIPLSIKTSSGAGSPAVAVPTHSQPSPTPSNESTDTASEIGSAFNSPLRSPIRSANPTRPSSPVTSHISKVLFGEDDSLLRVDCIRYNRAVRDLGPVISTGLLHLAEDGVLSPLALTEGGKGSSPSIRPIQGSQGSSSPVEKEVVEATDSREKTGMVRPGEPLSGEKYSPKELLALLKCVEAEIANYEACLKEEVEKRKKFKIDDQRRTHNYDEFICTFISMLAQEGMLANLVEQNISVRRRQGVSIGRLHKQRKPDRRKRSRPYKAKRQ
Procedure, shortened: as §1

EIF3F = EIF3F (UniProt O00303)
Chain of EIF3F (O00303 whole entry): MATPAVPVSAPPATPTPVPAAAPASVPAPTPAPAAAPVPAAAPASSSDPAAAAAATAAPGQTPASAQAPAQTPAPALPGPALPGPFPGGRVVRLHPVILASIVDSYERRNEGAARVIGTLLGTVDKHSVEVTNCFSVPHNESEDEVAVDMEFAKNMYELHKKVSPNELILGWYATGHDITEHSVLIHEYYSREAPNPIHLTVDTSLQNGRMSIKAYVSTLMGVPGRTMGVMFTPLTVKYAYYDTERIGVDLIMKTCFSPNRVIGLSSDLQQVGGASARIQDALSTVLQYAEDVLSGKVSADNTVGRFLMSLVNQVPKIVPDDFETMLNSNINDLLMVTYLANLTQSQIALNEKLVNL
Procedure, shortened: as §1

EIF3H = EIF3H (UniProt O15372)
Chain of EIF3H (O15372 whole entry): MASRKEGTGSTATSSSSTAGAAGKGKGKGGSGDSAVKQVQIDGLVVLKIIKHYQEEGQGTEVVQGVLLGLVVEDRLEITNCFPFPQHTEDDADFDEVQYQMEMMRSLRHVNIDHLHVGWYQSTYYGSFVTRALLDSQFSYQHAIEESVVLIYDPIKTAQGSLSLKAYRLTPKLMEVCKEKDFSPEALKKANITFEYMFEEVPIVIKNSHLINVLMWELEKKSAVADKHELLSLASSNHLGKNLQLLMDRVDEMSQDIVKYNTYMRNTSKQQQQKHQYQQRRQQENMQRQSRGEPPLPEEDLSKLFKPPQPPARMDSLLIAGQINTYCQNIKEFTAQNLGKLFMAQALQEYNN
Procedure, shortened: as §1

FAM105A = target: T3, FAM105A (UniProt Q9NUU6)
T3 sequence (whole entry): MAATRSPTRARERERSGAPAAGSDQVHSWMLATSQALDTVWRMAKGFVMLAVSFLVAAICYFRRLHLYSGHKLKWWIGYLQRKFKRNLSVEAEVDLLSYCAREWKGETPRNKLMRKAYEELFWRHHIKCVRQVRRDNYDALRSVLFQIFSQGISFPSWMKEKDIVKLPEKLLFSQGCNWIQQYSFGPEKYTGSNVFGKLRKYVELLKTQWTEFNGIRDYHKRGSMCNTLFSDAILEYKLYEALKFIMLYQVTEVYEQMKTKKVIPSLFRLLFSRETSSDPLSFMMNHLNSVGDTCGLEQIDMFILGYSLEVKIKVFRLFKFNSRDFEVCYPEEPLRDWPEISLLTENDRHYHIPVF
Procedure, shortened: as §1

OTUB1 = OTUB1 (UniProt Q96FW1)
Chain of OTUB1 (Q96FW1 whole entry): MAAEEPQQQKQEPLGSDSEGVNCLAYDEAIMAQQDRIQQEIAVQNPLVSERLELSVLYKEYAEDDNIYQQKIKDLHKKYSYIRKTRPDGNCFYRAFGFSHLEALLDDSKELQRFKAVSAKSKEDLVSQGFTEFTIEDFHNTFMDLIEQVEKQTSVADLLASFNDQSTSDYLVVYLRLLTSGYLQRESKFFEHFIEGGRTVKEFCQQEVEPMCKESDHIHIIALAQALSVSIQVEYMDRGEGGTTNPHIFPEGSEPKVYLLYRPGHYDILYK
Procedure, shortened: as §1

OTUD4 = target: T4, OTUD4 (UniProt Q01804)
T4 sequence (whole entry): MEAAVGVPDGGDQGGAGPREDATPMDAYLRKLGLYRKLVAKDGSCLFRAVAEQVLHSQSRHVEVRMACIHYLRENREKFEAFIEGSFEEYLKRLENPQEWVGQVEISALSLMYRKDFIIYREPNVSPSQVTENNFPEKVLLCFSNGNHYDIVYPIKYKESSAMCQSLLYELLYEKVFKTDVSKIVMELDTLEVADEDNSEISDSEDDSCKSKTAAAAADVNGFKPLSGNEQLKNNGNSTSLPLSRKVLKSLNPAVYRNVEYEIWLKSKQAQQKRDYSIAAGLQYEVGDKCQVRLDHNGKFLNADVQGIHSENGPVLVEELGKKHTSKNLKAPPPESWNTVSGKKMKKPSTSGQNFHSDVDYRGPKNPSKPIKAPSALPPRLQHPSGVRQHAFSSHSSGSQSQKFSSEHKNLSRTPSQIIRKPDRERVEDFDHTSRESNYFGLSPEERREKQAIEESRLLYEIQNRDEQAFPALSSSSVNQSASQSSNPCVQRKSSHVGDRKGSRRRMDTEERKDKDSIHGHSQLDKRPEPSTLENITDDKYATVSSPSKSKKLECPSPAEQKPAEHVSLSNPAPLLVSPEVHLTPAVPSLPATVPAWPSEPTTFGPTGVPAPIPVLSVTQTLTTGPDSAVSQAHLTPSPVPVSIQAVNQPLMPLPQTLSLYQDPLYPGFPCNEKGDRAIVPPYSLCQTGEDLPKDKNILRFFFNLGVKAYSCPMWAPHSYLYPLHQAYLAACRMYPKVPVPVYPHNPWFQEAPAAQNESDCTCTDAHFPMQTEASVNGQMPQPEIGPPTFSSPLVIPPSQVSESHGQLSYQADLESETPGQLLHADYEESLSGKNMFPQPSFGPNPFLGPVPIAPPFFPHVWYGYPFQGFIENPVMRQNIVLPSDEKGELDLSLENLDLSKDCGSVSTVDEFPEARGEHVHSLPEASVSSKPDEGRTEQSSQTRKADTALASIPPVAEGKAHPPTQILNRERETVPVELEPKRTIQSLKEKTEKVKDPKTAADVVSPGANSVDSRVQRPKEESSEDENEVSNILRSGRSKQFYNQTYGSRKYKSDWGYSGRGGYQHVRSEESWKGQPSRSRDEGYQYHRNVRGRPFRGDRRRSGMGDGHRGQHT
Procedure, shortened: as §1

OTUD5 = target: T5, OTUD5 (UniProt Q96G74)
T5 sequence (whole entry): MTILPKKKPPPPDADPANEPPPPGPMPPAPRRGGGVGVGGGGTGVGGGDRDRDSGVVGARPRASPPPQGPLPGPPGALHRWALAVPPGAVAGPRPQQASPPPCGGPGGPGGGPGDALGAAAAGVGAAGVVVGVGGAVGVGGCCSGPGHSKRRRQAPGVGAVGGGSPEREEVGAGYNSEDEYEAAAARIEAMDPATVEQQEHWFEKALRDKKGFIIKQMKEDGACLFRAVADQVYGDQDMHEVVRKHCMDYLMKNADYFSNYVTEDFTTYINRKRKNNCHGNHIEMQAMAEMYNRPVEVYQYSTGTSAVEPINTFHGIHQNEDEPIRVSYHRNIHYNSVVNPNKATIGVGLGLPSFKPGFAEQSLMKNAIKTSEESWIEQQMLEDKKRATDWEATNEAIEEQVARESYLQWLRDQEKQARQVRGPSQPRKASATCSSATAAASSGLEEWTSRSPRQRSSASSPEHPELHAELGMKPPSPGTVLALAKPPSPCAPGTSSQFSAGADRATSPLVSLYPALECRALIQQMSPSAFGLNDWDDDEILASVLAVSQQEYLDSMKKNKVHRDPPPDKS
Procedure, shortened: as §1

Measured: log2 ratio of Biotin-Ahx-Ub-VS probe labelling

O=C(O)C1Cc2ccccc2CN1C(=O)CCl (centres undefined)
inactive: ALG13 0.144 | ATXN3 -0.269 | BAP1 -0.657 | EIF3F -0.182 | EIF3H -0.0826 | FAM105A 0.395 | OTUB1 -0.323 | OTUD4 -0.404 | OTUD5 -0.562

Reference: the supplement of paper PMC11732987, “Enantioselective OTUD7B fragment discovery through chemoproteomics screening and high-throughput optimisation” (Communications Chemistry, 2025)
